According to ChEMBL document CHEMBL3988442, “University of Dundee, Small-Polar-MMV Screening Library” (2021):
For some assays here: Results with a measured potency or affinity are listed apart.

How the values were obtained:
Design in all cases: scale not given: direction of the effect not stated beside the values
[1] = molecular target: Protein translocase subunit SecA (Escherichia coli (strain K12)) (UniProt P10408); experiment: Assay to Identify E. coli SecA ATPase Inhibitors; format: functional; conditions: 30 µM
[2] = molecular target: T1, Ubiquitin-activating enzyme e1, putative (Leishmania donovani (strain BPK282A1)) (UniProt E9BSI1); experiment: Leishmania donovani Ubiquitin Activating Enzyme (LdE1); format: functional; conditions: 30 µM
T1 sequence (whole entry): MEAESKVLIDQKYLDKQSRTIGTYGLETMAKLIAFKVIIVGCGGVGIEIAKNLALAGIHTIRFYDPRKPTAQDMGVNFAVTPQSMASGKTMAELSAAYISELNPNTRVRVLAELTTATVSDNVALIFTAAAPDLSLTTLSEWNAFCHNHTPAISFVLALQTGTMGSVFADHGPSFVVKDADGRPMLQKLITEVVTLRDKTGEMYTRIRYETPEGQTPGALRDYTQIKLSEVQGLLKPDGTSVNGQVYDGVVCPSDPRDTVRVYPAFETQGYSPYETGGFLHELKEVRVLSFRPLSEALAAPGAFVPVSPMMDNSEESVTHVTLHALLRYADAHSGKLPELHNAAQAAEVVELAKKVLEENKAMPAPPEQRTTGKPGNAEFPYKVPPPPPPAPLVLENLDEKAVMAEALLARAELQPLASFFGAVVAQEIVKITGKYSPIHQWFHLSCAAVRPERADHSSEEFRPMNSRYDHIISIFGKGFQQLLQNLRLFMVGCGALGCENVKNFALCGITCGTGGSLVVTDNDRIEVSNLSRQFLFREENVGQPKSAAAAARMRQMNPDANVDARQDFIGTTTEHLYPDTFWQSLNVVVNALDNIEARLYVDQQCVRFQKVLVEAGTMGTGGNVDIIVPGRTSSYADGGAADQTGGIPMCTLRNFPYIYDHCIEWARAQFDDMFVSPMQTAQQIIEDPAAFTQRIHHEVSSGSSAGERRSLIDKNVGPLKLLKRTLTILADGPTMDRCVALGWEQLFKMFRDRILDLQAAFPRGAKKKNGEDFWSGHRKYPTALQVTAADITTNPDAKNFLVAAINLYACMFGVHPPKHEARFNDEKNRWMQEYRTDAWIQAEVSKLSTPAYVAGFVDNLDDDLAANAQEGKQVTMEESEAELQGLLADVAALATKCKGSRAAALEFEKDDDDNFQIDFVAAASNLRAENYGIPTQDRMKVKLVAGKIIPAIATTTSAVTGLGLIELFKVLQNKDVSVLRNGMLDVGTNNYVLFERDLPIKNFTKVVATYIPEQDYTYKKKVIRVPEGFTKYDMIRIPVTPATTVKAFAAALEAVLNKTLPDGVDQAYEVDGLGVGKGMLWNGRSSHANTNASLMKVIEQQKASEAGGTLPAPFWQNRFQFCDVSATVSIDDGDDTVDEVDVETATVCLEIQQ

[3] = molecular target: AMP-activated protein kinase, AMPK (Homo sapiens) (UniProt P54646+O43741+P54619+Q9UGJ0+Q9Y478+Q13131+Q9UGI9); experiment: AMP-dependent Kinase enzyme assay. An in vitro enzyme assay that detects ADP turnover that is directly proportional to AMPK activity. This uses naive AMPK that is activated during the assay with MK-8722; format: functional; conditions: 30 µM
[4] = molecular target: Sialic acid-binding Ig-like lectin 9 (Homo sapiens) (UniProt Q9Y336); experiment: Hs-Siglec9 ALPHAscreen SOP 20170721; conditions: 10 µM
Trypanosoma cruzi = experiment: Trypanosoma cruzi phosphomannomutase and mannose-1-phosphate guanylyltransferase assay; format: functional; conditions: 10 µM
[5] = molecular target: T2, Arginase-2, mitochondrial (Homo sapiens) (UniProt P78540); experiment: in vitro enzyme assay to detect the production of urea directly proportional to the activity of Arginase II; format: functional; conditions: 33.3 µM; note: in the data most compounds retested in dose-response had high values
T2 sequence (whole entry): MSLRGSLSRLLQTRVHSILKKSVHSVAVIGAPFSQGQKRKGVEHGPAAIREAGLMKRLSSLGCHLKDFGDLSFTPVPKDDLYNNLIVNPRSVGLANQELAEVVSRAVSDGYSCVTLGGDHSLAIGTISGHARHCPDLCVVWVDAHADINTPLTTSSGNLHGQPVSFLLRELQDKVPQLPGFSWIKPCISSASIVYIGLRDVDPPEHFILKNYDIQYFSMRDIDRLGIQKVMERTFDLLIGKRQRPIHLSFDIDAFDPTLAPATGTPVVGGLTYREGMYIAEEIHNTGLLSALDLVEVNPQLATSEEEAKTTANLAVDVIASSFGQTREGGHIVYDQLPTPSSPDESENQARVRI

[6] = molecular target: T3, Proteasome subunit beta (Trypanosoma cruzi) (UniProt O96673); experiment: Trypanosoma cruzi proteasome chymotrypsin-like activity (TcProtChymo) assay.; note: in the data most compounds retested in dose-response had high values; format: functional; conditions: 9.37 µM
T3 sequence (whole entry): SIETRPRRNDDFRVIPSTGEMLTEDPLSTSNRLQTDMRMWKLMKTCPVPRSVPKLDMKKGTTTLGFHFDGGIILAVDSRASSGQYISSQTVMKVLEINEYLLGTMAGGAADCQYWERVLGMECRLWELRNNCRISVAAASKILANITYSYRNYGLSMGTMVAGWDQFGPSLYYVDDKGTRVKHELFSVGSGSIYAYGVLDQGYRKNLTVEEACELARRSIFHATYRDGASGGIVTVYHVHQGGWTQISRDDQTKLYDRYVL

Homo sapiens = species on record: Homo sapiens; experiment: To identify inhibition of the IFN signalling (Jak-Stat) pathway via expression of an eGFP reporter gene under the control of an IFN-stimulated response element (ISRE) containing MxA promoter.; format: functional; conditions: 30 µM
[7] = molecular target: T4, Tyrosyl-tRNA synthetase, putative (Trypanosoma cruzi (strain CL Brener)) (UniProt Q4DSP6); experiment: Trypanosoma cruzi tyrosyl tRNA synthetase (TcYRS) _High Tyrosine SOP; format: functional; conditions: 30 µM; note: in the data most compounds retested in dose-response had high values
T4 sequence (whole entry): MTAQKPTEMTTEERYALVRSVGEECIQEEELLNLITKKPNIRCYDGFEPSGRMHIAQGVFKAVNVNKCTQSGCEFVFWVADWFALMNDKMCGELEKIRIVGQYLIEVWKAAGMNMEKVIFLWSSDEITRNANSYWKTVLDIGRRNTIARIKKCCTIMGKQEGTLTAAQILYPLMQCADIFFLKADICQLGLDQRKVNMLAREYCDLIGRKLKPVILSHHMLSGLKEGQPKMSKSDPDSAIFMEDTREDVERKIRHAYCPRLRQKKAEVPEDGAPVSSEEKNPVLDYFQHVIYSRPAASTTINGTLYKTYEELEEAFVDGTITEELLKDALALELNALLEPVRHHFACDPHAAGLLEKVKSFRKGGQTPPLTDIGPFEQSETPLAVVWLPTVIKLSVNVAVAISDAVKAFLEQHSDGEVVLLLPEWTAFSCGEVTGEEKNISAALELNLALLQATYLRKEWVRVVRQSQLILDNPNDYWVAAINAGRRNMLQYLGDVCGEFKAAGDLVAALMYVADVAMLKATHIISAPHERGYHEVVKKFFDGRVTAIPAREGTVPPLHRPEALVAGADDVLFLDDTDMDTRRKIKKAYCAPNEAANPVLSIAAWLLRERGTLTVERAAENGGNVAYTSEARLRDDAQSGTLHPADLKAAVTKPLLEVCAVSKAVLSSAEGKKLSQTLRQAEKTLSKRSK

[8] = molecular target: T4, Tyrosyl-tRNA synthetase, putative (Trypanosoma cruzi (strain CL Brener)); experiment: Trypanosoma cruzi tyrosyl tRNA synthetase (TcYRS) SOP; format: functional; conditions: 30 µM
[9] = molecular target: Chromo domain-containing protein 1 (Saccharomyces cerevisiae (strain ATCC 204508 / S288c) (Baker's yeast)) (UniProt P32657); experiment: ScCHD-1 Enzyme Inhibition Assay; format: functional; conditions: 30 µM; note: in the data most compounds retested in dose-response had high values
Sequence of Chromo domain-containing protein 1 (Saccharomyces cerevisiae (strain ATCC 204508 / S288c) (Baker's yeast)) (P32657 whole entry, the tested form may be a part): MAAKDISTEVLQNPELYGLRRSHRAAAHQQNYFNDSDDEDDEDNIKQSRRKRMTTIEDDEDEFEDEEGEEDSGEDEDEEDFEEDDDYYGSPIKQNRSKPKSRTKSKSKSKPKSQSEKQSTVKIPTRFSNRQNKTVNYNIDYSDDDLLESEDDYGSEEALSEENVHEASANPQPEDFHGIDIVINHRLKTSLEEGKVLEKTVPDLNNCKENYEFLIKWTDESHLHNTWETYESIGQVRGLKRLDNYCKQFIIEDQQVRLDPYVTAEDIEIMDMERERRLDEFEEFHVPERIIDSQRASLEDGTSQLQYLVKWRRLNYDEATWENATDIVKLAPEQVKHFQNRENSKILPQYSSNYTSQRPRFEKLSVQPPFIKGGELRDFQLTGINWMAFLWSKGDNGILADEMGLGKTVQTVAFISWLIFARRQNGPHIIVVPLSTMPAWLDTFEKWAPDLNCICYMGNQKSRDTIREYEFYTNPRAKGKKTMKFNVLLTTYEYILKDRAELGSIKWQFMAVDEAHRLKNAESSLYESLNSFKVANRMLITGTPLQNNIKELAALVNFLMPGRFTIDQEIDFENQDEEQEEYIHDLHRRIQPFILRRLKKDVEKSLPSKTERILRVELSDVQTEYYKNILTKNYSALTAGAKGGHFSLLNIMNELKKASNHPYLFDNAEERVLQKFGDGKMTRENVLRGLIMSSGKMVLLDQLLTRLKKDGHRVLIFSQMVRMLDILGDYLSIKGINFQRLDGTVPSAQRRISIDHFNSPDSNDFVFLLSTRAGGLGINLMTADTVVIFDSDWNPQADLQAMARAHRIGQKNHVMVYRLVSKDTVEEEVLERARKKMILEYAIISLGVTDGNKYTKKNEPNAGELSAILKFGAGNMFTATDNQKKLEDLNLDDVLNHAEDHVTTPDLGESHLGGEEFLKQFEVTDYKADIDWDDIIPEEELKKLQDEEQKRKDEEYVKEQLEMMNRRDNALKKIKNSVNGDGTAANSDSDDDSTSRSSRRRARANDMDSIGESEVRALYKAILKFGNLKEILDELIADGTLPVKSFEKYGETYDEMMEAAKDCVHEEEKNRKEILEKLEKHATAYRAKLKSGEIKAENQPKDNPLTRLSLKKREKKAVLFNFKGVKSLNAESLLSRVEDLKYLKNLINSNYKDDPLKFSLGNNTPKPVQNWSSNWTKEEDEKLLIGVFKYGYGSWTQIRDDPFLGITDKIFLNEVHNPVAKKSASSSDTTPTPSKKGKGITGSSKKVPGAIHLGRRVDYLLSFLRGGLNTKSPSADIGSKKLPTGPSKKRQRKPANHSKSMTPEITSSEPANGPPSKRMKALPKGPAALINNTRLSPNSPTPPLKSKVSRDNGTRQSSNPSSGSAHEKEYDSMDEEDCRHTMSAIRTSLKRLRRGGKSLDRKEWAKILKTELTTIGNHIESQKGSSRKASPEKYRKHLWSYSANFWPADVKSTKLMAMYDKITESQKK

Sequence of Protein translocase subunit SecA (Escherichia coli (strain K12)) (P10408 whole entry): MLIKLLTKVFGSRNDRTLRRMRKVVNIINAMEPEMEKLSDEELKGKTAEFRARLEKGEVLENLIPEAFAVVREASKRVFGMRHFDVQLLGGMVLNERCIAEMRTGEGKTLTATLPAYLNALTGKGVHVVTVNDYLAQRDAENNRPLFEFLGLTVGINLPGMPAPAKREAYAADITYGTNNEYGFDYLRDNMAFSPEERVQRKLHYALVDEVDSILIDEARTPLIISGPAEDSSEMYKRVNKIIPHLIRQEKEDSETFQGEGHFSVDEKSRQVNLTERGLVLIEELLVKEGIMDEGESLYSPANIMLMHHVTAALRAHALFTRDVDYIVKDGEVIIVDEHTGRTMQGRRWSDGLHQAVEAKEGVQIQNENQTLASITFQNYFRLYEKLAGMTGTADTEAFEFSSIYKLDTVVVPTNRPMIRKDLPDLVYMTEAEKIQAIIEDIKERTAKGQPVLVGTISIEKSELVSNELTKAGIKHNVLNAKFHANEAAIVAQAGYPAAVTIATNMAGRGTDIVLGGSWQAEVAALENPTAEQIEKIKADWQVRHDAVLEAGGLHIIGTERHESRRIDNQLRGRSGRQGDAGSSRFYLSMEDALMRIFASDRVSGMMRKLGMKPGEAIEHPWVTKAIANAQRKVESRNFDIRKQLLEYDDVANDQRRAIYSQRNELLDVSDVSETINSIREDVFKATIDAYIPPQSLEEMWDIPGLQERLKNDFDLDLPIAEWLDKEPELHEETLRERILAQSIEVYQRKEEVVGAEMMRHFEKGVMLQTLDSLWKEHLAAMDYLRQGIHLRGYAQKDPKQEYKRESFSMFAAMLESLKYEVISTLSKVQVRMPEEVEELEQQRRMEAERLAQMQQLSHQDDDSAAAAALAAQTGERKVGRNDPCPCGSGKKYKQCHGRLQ
Sequence of Sialic acid-binding Ig-like lectin 9 (Homo sapiens) (Q9Y336 whole entry): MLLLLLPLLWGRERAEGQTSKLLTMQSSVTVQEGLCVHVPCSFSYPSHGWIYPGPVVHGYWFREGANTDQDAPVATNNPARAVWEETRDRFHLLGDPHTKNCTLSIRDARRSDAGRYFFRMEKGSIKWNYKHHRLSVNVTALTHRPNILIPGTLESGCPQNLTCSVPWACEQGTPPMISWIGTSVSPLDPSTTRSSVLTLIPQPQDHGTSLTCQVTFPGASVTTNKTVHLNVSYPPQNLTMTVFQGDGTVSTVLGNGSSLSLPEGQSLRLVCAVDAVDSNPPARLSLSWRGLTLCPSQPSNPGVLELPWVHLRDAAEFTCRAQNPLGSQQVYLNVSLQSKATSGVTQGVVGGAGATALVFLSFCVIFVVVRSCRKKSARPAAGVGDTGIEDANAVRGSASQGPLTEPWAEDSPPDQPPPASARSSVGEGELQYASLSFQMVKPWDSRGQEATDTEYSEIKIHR

Row | Compound | Percent Effect [1] [%] | Percent Effect [2] [%] | Percent Effect [3] [%] | Percent Effect [4] [%] | Percent Effect (Trypanosoma cruzi) [%] | Percent Effect [5] [%] | Percent Effect [6] [%] | Percent Effect (Homo sapiens) [%] | Percent Effect [7] [%] | Percent Effect [8] [%] | Percent Effect [9] [%]
1 | CC(C(=O)N1CCCN(c2ccc(C#N)cc2)CC1)n1ccnc1 (configuration not stated) | -5.97 | 15.8 | -5.83 | -1.34 | 3.01 | 6.13 | 8.52 | -7.67 | 8.33 | 19.5 | -17.9
2 | O=C(NCCc1csc(N2CCCC2)n1)N(C1CCCC1)C1CC1 | 0.399 | -5.33 | -9.08 | 16 | -1.66 | 2.08 | 27.4 | 6.62 | 12.6 | 11.1 | -6.87
3 | CC(=O)NCCc1ccc(C(=O)N2CCCC2c2cnn(C)c2)cc1 (configuration not stated) | -1.4 | 21.1 | -6.64 | -8.62 | 2.89 | -3.6 | 11.9 | 1.72 | 4.43 | 16.1 | -8.59
4 | COc1ccccc1CC(=O)N1CCC(NCc2cccnc2)CC1 | -3.89 | 16.2 | -2.91 | -2.63 | -9.01 | -0.924 | 7.18 | 3.6 | 3.96 | 3.66 | -3.87
5 | O=S(=O)(NC1=NCN(CCc2cccs2)CN1)c1ccccc1 | -3.47 | 9.33 | 1.7 | 2.24 | 6.29 | -11.1 | 18.3 | 19.6 | 5.29 | 12.8 | -7.27
6 | Cc1nc(C2CCCN2CC(=O)NCCc2ccsc2)no1 (configuration not stated) | -2.17 | 16.2 | -10.4 | 13.2 | 5.11 | 3.51 | 10.4 | -5.59 | 6.93 | 18.3 | -8.06
7 | CCOCC(O)CN1CCN(C(=O)c2cccnc2OC)CC1 (configuration not stated) | -3.44 | 0 | 4.2 | 3.65 | -0.936 | 2.85 | -3.72 | 5.16 | 3.88 | 0 | 1.44
8 | CC(O)CN1CCC(CNCc2cccc(OC(C)C)c2)CC1 (configuration not stated) | -8.77 | 8.11 | -23.9 | 28.4 | 8.21 | -9.22 | 1.26 | 9.15 | 6.4 | 23.5 | -14.8
9 | COc1ccc(C2=CCN(C(=O)CN(C)Cc3ccoc3)CC2)cc1 | -6.75 | 7.59 | -2.65 | 5.81 | 11.6 | -5.32 | 10.4 | 28.5 | 8.37 | 21.5 | -11.7
10 | c1cnn(CC2CN(Cc3nc(-c4ccsc4)no3)CCO2)c1 (configuration not stated) | -2.55 | 10.5 | -2.23 | 16.5 | -1.13 | 0.766 | -2.34 | 6.35 | 1.47 | 9.76 | 0.902
11 | Cc1cc(CN2CCOC(CN(C)c3cccnn3)C2)no1 (configuration not stated) | -4.31 | 0 | 18.6 | -5.84 | 3.23 | -0.21 | 6.39 | 1.91 | 0.952 | 2.35 | -18.6
12 | CCS(=O)(=O)NCCNC(=O)c1cc(Cl)c2c(c1)OCCCO2 | -1.06 | 8.11 | -7.22 | 31.3 | 1.47 | 5.21 | 8.33 | 12.9 | 2.15 | 16.1 | -5.31
13 | O=C(c1cscn1)N1C[C@H]2CCCC(OCc3cccnc3)[C@H]2C1 (some centres not stated) | -5.26 | 5.33 | -2.55 | 2.64 | -0.193 | -37.5 | 9.06 | -6.53 | 1.04 | 12.5 | -5
14 | CN1CCCC(Cc2cncc(C(=O)NCC3CC3)c2)C1 (configuration not stated) | -4.88 | 1.35 | 8.98 | 0.654 | 0.79 | -2.09 | 4.68 | 7.04 | 5.38 | 11.7 | -7.98
15 | CN(C(=O)c1ccccn1)c1nc2c(s1)CCc1c-2cnn1C | -3.06 | 52.7 | 11 | -2.4 | 4.94 | -4.41 | 11.5 | 16.9 | -4.3 | 1.3 | -15.7
16 | CC(=O)N1CCNCC1c1cccc(C(=O)N(C)C)c1 (configuration not stated) | -0.644 | -6.76 | 10.3 | -0.354 | -4.94 | 4.41 | -3.43 | 4.59 | 1.07 | 1.3 | 0.199
17 | COc1c(C)cnc(CN2CCC(C(=O)N(C)C)CC2)c1C | -5.69 | 5.2 | 0.364 | 10.3 | 2.81 | 1.42 | 9.46 | -0.558 | 1.94 | 7.32 | -6.93
18 | c1ccc(OCCN2CCCC(c3noc(C4CC4)n3)C2)cc1 (configuration not stated) | -8.89 | 0 | 3.25 | -3.02 | -3.02 | -1.56 | 10.1 | 6.37 | -4.92 | 1.24 | -2.68
19 | Cc1cnc(CN2CCC(N(C)Cc3nnc(C4CC4)n3C)C2)cn1 (configuration not stated) | -4.85 | 0 | 1.39 | -3.06 | -0.0978 | 2.73 | 8.67 | -19.5 | 6.45 | 8.64 | -2.52
20 | CCOCCCNC(=O)c1ccccc1S(C)(=O)=O | -4.36 | 0 | 7.43 | 5.86 | 2.82 | -8.28 | 11.6 | -12.4 | 1.06 | 5.2 | 0.767
21 | Cc1ncc2c(n1)CN(Cc1nnc(Cc3ccccc3)o1)CC2 | -2.29 | 24.3 | -11.8 | 1.92 | 5.66 | 4.99 | 13.8 | -0.54 | 29.7 | 28.1 | -9.78
22 | N#Cc1ccccc1N1CCCN(C(=O)CCc2nccs2)CC1 | -2.01 | 12.7 | -0.172 | 4.85 | -4.25 | 5.7 | 3.36 | 17.5 | 3.45 | 11.4 | -6.41
